NPC1 prom act – NPC1 promoter activation; Huh7 NPC1 promoter luciferase reporter, 24 h; Potency, µM (highest dose often 9.22 µM), without a hit: at the top dose activation, hits mostly activators; 320,000 tested, 2.4% active; also: % of control where 0% means no effect; nearly all actives have a fitted effect of over 60% in size
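Cells: Huh7 expressing luciferase under the NPC1 promoter, 1500/well. Seeded 2 h, compound added, incubated 24 h at 37 °C. Luciferase reagent, 10 min ambient, then luminescence.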
ELG1 genotoxic – inducers of genotoxicity in HEK293T ELG1-luciferase cells; HEK293T ELG1-luciferase reporter, luminescence, 16 h; Potency, µM (series often up to 46 µM), for the others: at the highest dose activity change, positive = activation, most hits filed as activators; 330,000 tested, 1.3% active; also: % of control where 0% means no effect; nearly all actives have a fitted effect of over 60% in size
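Step 1: seed 2,000 HEK293T ELG1-luciferase cells per well. Step 2: add compound or DMSO, incubate 16 hr at 37 °C. Step 3: ONE-Glo, 30 min at room temperature, read luminescence.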
FLuc modulator – counter-screen for miR-21 project: firefly luciferase inhibitors or activators | P08659 | purified FLuc, Km substrates, luminescence inhibition | Potency, µM (highest dose often 57.5 µM), for the others: at the highest dose activity change, negative = inhibition, usual class: inhibitors | 360,000 tested, 6.9% active;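 also: plate controls were vehicle for no effect and reference inhibitor for full effect; nearly all actives have a fitted effect of over 55% in size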
Target sequence (P08659 whole entry, looked up): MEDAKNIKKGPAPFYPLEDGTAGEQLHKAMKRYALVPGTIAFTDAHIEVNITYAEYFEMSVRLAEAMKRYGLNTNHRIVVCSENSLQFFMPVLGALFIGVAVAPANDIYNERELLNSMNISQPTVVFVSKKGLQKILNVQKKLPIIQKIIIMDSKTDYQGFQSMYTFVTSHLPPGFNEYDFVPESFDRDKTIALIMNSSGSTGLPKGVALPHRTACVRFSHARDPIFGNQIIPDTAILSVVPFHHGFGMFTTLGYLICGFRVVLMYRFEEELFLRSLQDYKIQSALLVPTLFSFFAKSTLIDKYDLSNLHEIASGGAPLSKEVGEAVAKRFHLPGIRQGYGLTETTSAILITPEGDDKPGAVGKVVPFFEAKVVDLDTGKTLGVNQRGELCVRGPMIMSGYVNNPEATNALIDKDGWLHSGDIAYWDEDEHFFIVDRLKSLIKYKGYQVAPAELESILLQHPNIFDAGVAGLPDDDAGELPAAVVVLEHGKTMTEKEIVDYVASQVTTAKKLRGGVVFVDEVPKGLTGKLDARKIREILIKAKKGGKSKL
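Biochemical qHTS of compounds, final roughly 60 µM downward over six points, against 10 nM purified firefly luciferase using Km concentrations of substrates (10 uM D-luciferin, 10 uM ATP) in Tris acetate pH 7.5 buffer; luminescence output.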
Rab9 prom act – activators of Rab9 promoter; Huh7 Rab9 promoter-luciferase reporter, luminescence, 24 h; Potency, µM (titrated, usually from 9.22 µM), inactives show top-dose activation, negative = inhibition, usual class: activators; 320,000 tested, 2.8% active; AID 485297; also: % of control where 0% means no effect; nearly all actives have a fitted effect of over 60% in size
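Cells were plated at 1500 per well in reduced-serum medium with 10% FBS and left 2 h. Compound in DMSO was then added for 24 h at 37 °C. Reporter signal was read by luminescence after 10 min with luciferase detection reagent.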
SMN2 splice enh – SMN2 splice variant enhancement; Potency, µM (series often up to 46.1 µM), inactives show top-dose activity change, positive = activation, actives largely listed as activators; HEK293 SMN2-luciferase splicing reporter, luminescence, 30-36 h; 210,000 tested, 2.8% active; also: % of control where 0% means no effect; nearly all actives have a fitted effect of over 55% in size
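qHTS luciferase splicing reporter: luminescence rises when SMN2 exon 7 is included in transfected HEK293 cells. Compound exposure lasted 30-36 h at 37C, with 4.5 mM final sodium butyrate as control, followed by a ONE-Glo read.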
An asterisk follows results filed as active; ? = inconclusive; / = no result given; [ ] = dose if it differs, or a comment. Most compounds without a hit are left out; they make up all but 7.4% or so of the library. Calls follow the shape of the dose curve; as a rule, active = well fitted curve in the direction sought with a large enough effect; inconclusive = small, poorly fitted or top-dose-only effect, or another doubt; inactive = no such curve, though single readings can be large; an effect the other way counts as inactive or inconclusive. Potency is read from the fitted curve at half-maximal effect.

SMILES	NPC1 prom act	ELG1 genotoxic	FLuc modulator	Rab9 prom act	SMN2 splice enh
Cc1ccc(-c2noc(-c3cc4ccccc4oc3=O)n2)cc1	25.1%	?	6.01µM*	20.7%	-6.6%
CC1(c2cccc(Br)c2)NC(=O)N(CC(=O)NCC2CCCO2)C1=O (stereo not drawn)	-3.5%	-2.6%	2.1%	-0.5%	/
Cc1ccc(NC(=O)c2ccco2)c([N+](=O)[O-])c1	2.82µM*	?	?	2.82µM*	22.4µM*
Cc1ccc(NC(=O)CN(C)C(=O)c2ccccn2)cc1	-0.3%	-0.6%	-0.3%	-1.1%	/
O=C(Nc1ccc(N2CCOCC2)c(Cl)c1)c1ccc2c(c1)OCCO2	-0.2%	-1.4%	?	6.2%	/
CS(=O)(=O)NCCNc1ccc(C(F)(F)F)cc1[N+](=O)[O-]	-1.7%	-0.4%	0.7%	-6.9%	2.1%
O=C(N/N=C/c1cc(Br)c(Br)o1)c1cccnc1	-7.7%	6.2%	-12.3%	-6.3%	6.4%
COC(C[C@@H](O)[C@H](C)[C@@H](O)COCc1ccccc1)OC	-7.7%	3.2%	0.2%	-17.3%	/
Cc1cccc(NC(=S)NNC(=O)c2ccccc2Br)c1	21.6%	9.5%	?	3.16µM*	12.6µM*
CC(C)(C)SCCNC(=O)COc1ccccc1	-3.5%	6.7%	-7.4%	-3.8%	7.4%
CCOc1ccc(Sc2cc(C(=O)NCCc3ccccc3)c3ccccc3n2)cc1	/	/	-7.2%	/	/
CC(NC(=O)COC(=O)c1ccc([N+](=O)[O-])o1)c1ccccc1 (stereo not drawn)	/	3.1%	/	/	/
Cc1ccc(NS(=O)(=O)c2ccc(C(=O)NCc3cccnc3)cc2)cc1	17.0%	?	21.3µM*	7.2%	/
CCN1CCc2nc3sc(C(=O)N4CCc5ccccc5C4)c(N)c3cc2C1	-6.6%	-6.1%	?	-0.1%	/
Cc1cc(C)n(-c2cc(C(C)(C)C)nc3c(-c4ccccc4)cnn23)n1	2.51µM*	?	1.9µM*	2.82µM*	/
CCc1nc(-c2ccccc2O)n(-c2ccccc2)n1	-2.6%	-0.1%	0.1%	-7.7%	-15.8%
COc1cc(OC)cc(-c2nc3ccccc3s2)c1	11.0%	?	8.49µM*	12.8%	?
CC1CCCN(S(=O)(=O)c2cc3c(cc2Cl)NC(=O)CO3)C1 (stereo not drawn)	/	/	-4.1%	/	/
O=C(N/N=C\c1ccc(Oc2ccccc2)cc1)c1csnn1	3.55µM*	?	2.69µM*	2.24µM*	15.8µM*
COc1ccccc1NC(=O)Nc1cc(F)ccc1F	11.4%	2.8%	23.9µM*	1.6%	5.5%
O=C(O)CNC(=O)/C=C/c1ccc(Cl)cc1Cl	-2.9%	-6.5%	23.9µM*	5.6%	-5.1%
CN(CCCN1CCOCC1)C(=O)c1cc(COc2ccc(F)cc2F)on1	-1.2%	1.7%	0.1%	-8.0%	/
CC(C)c1ccc(OCC(=O)Nc2ccc(OC(F)(F)F)cc2)cc1	1.2%	-1.3%	1.3%	-0.8%	/
Cc1cccc(S(=O)(=O)c2c(N)n(-c3ccccc3)c3nc4ccccc4nc23)c1	2.9%	0.9%	4.4%	-2.1%	22.7%
CC(=O)c1cccc(NC(=S)NC(=O)c2ccccc2C)c1	-6.0%	-0.3%	?	-5.2%	/
SMILES	NPC1 prom act	ELG1 genotoxic	FLuc modulator	Rab9 prom act	SMN2 splice enh
COc1ccc(NC(=O)C(NC(=O)/C=C\c2ccc3c(c2)OCO3)c2ccc(OC)cc2)cc1 (stereo not drawn)	/	/	-6.0%	/	-5.3%
FCCCOc1ccc(-c2nccc(-c3ccc(F)cc3)n2)cc1	-1.3%	1.4%	23.9µM*	1.2%	4.8%
Nc1ccc(S(=O)C(F)(F)F)cc1 (stereo not drawn)	4.8%	1.6%	-0.6%	5.9%	5.8%
CNS(=O)(=O)c1cccc(C(=O)OCC(=O)Nc2ccc(-c3nc4ccc(C)cc4s3)cc2)c1	0.501µM*	0.731µM*	4.78µM*	?	1.12µM*
O=C(COC(=O)Cc1ccccc1[N+](=O)[O-])NNC(=O)c1ccc([N+](=O)[O-])cc1	-5.4%	1.6%	-2.3%	-0.9%	/
O=C1NC2(C=Cc3c(ccc4ccccc34)O2)Oc2ccccc21 (stereo not drawn)	?	15.4%	6.01µM*	28.4%	-4.6%
COc1cc(/C=C2\SC(c3ccccc3)=NC2=O)cc(Cl)c1O	-6.7%	0.1%	10.7µM*	-17.3%	-10.7%
CN(Cc1ccccc1)Cc1c(O)ccc2c(=O)c(-c3ccccc3)c(C(F)(F)F)oc12	/	/	-6.3%	/	4.0%
O=C(O)c1cc(-c2ccncc2)nc2ccccc12	/	/	/	/	-8.5%[9.22 µM]
O=C(Nc1ccccc1F)c1ccc(OCc2ccccc2)cc1	?	?	?	?	22.4µM*
Cc1c(N=Nc2c(-c3ccc([N+](=O)[O-])cc3)[nH]n(C(N)=S)c2=O)cccc1[N+](=O)[O-]	-32.5%	-14.7%	?	-33.5%	-61.5%
CCOc1ccc(NC(=O)c2sc(-n3nc(C)c(CCC(C)C)c3C)nc2C)cc1	/	/	4.2%	/	/
O=C(CSc1nc2ccccc2[nH]1)Nc1ccc(F)cc1	-0.7%	-0.3%	-12.5%	-7.0%	-10.6%
Cc1ccc(C(=O)NCCc2cccs2)cc1	0.316µM*	?	0.849µM*	0.1µM*	0.501µM*
Cc1nc(C(=O)NNC(=O)c2cccc(Cl)c2)c(C(F)(F)F)o1	-2.7%	0.2%	5.2%	0.2%	/
Cc1[nH]c2ccccc2c1/C=C/c1nc2ccccc2c(=O)[nH]1	3.16µM*	7.3µM*	2.39µM*	1.41µM*	/
COc1ccc2nc(NC(=O)c3ccc(NC(=O)C4CCCO4)cc3)sc2c1 (stereo not drawn)	21.3%	-10.3%	9.53µM*	18.4%	/
Cc1ccc(-c2nc3ccccc3n2C)o1	1.58µM*	2.91µM*	5.36µM*	1.12µM*	11.2µM*

Assay outcomes deposited in PubChem BioAssay by National Center for Advancing Translational Sciences (NCATS).
